# High-throughput results: PubChem BioAssay, several laboratories
# Compounds with a hit are over-represented: about 0.54% of the library has one in this group of screens.
# ERp5 block – inhibitors of human ERp5; Q15084; ERp5 insulin aggregation, absorbance 650 nm, 90 min; inhibition, % at 9.99 µM; 0.05% of 350,000 active;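 active means mean replicate inhibition above about 25%, with every replicate also reaching it, limit read from the data, passing the limit was not always enough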
# Rtt109 HAT inh – C. albicans Rtt109 histone acetyltransferase inhibition; Q5AAJ8; purified Rtt109/Vps75, ThioGlo CoA-SH fluorescence, 4 h; inhibition, % at 34.9 µM; 0.16% of 330,000 active; AID 540336;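 active means inhibition of at least 50% in every replicate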
# PvdQ acylase – blocks Pseudomonas aeruginosa PvdQ acylase activity. purified PvdQ acylase, fluorescence plate reader. inhibition, % at 10 µM. 0.063% of 340,000 active; in the data active means inhibition above about 30%, passing the limit was not always enough
# Efflux pump mplx – blocks antifungal efflux pumps in multiplex yeast assay | S. cerevisiae Candida pump triplex, Nile Red efflux | inhibition, % at 10 µM | 0.44% of 330,000 active | AID 485275;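 active means plate passing quality check with inhibition over a set limit, or well fluorescence over plate mean plus 4 SD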;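 further: Nile Red retained in pooled yeast measured as flow cytometry median fluorescence; higher means more Nile Red kept so more efflux inhibition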
# PDI inh – blocks human protein disulfide isomerase activity | PDI insulin aggregation turbidity, A650, 90 min | 0.052% of 350,000 active | P07237 | AID 588391 | inhibition, % at 10 µM;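 active means mean inhibition across replicates of 30% or more, whatever share of single replicates reach that level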
# Target sequence (P07237 whole entry, looked up): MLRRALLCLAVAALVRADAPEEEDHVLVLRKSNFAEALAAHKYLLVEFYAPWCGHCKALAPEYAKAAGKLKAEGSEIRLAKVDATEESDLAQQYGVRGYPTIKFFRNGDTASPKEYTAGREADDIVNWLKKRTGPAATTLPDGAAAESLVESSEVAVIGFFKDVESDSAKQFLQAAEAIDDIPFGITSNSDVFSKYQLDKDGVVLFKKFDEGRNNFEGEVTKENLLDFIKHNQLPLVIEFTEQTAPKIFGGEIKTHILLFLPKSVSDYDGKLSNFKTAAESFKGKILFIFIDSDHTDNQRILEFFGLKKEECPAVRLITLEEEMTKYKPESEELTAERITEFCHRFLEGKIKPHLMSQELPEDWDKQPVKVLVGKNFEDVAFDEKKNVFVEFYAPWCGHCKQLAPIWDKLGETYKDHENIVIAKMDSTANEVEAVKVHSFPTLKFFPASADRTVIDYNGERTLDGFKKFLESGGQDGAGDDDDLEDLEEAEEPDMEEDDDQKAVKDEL
# Cmpd fluor yeast – compound fluorescence in yeast efflux pump counter-screen; shares compounds with Efflux pump mplx; S. cerevisiae AD/pABC3, flow cytometry; fluorescence ratio to DMSO, % at 10 µM; 4% of 1,700 active; AID 588517;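 active means fluorescence ratio to DMSO above its plate's cutoff, the plate mean ratio plus 5 SD, cut at about 210% in these data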;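 further: unstained yeast with no Nile Red so the signal is compound autofluorescence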
# CaMdr1 efflux inh – inhibitors of Candida albicans Mdr1 efflux pump; shares compounds with Efflux pump mplx; S. cerevisiae AD/CaMDR1, Nile Red efflux, flow cytometry; inhibition, % at 10 µM; 1% of 1,700 active; in the data active means inhibition above about 26%;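 further: higher means more Nile Red retained so more efflux inhibition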
# Cdr2 pump inh – Candida Cdr2 efflux pump inhibition; shares compounds with Efflux pump mplx; S. cerevisiae AD/CaCDR2, Nile Red retention, flow cytometry; Nile Red retention ratio vs DMSO, % at 10 µM; 4% of 1,700 active; in the data active means Nile Red retention ratio vs DMSO above about 190%;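 further: higher ratio means more blocking of Cdr2 efflux of the dye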
# Cdr1 pump inh – blocks the Candida albicans Cdr1 efflux pump in yeast | shares compounds with Efflux pump mplx | S. cerevisiae AD/CaCDR1, Nile Red efflux, flow cytometry | inhibition, % at 10 µM | 1% of 1,700 active;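 active means inhibition above the screen-wide mean plus twice its standard deviation, cut at about 32% in these data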
# Numbers stand for hits; . = inactive; / = not tested or not shown.
SMILES,ERp5 block,Rtt109 HAT inh,PvdQ acylase,Efflux pump mplx,PDI inh,Cmpd fluor yeast,CaMdr1 efflux inh,Cdr2 pump inh,Cdr1 pump inh
C[C@@H]1CN([C@@H](C)CO)C(=O)Cc2cc(NS(C)(=O)=O)ccc2O[C@H]1CN(C)C(=O)Nc1ccc2c(c1)OCO2,.,/,/,/,/,/,/,/,/
Cc1[nH]n(-c2ccccc2)c(=O)c1C=NC1CCCCCC1,.,.,.,.,.,/,/,/,/
C[C@@H]1CCCCO[C@@H](CN(C)Cc2ccccc2)[C@H](C)CN([C@H](C)CO)C(=O)c2cc(NS(=O)(=O)c3cn(C)cn3)ccc2O1,.,/,/,/,/,/,/,/,/
CCOC(=O)c1c(NC(=O)Cn2nc(C(=O)O)c3ccccc3c2=O)sc2c1CCC(C)C2 (stereo not given),.,.,.,0.5,.,.,.,.,.
CCCOP(=O)(c1ccc(N(C)C)cc1)C(Nc1ccccc1)c1ccc(N(C)C)cc1 (stereo not given),.,.,.,2.6,.,.,.,.,.
Cc1ccc2nc(-c3ccc(NC(=O)CCS(=O)(=O)c4ccccc4)cc3)sc2c1,.,.,.,0.5,.,.,.,.,.
O=C(Nc1ccc(Cl)cc1)N[C@H]1CC[C@@H](CCn2cc(Cc3ccccc3)nn2)O[C@H]1CO,.,/,/,/,/,/,/,/,/
O=C(COC(=O)c1ccc(Cl)nc1)Nc1c(Cl)cccc1C(F)(F)F,.,.,.,0.5,.,.,.,.,.
CC(C)[C@H](NS(=O)(=O)c1ccc2c(c1)OCCO2)C(=O)OCC(=O)Nc1ccccc1Cl,.,.,.,.,.,/,/,/,/
O=C(C[C@H]1CC[C@@H]2[C@H](COC[C@@H](O)CN2S(=O)(=O)c2ccccc2Cl)O1)NCc1ccccc1Cl,.,/,/,/,/,/,/,/,/
COc1ccc(OC)c(/C=C2\NC(=O)NC2=O)c1,.,/,.,.,.,/,/,/,/
CCCC(=O)Nc1nc2ccc(OCC)cc2s1,.,.,.,.,.,/,/,/,/
CC1(C)C2CCC1(CS(=O)(=O)N1CCOCC1)C(=O)C2 (stereo not given),/,.,.,1.4,.,.,.,.,.
Cc1ccc2oc(C(=O)N3CCC(O)(c4cccc(C(F)(F)F)c4)CC3)c(C)c2c1,.,.,.,0.5,.,.,.,.,.
Cc1nn(-c2ccc([N+](=O)[O-])cc2)c2c1C(c1cccc(Br)c1)N1C(=N2)C(=O)Nc2ccccc21 (stereo not given),/,.,.,.,.,.,.,.,.
Cc1nn(-c2ccccc2)c2c1C(c1ccc([N+](=O)[O-])cc1)N1C(=N2)C(=O)Nc2ccccc21 (stereo not given),.,.,.,.,.,.,.,.,.
CCc1cc2c(-c3ccccc3)cc(=O)oc2c(CN2CCOCC2)c1O,/,.,.,0.8,.,.,.,.,.
CCn1cc(C(=O)NCCCN2CCCC2)c(=O)c2cc(S(=O)(=O)N3CCc4ccccc4C3)ccc21,.,/,.,1.1,.,.,.,.,.
Cc1ccc(-n2nc3cc(C)c(N)cc3n2)cc1,/,.,.,.,.,/,/,/,/
CCCCN(C)CCCNC(=O)c1cn(CC)c2ccc(S(=O)(=O)N3CCc4ccccc4C3)cc2c1=O,.,.,.,.,.,/,/,/,/
CCOC(=O)c1ccccc1NS(=O)(=O)c1ccccc1F,/,.,.,5.9,.,.,.,.,.
CC(C)(C)c1ccc(OCCOc2ccc(C(C)(C)C)cc2NC=O)c(NC=O)c1,.,.,.,0.6,.,.,.,.,.
COc1ccc2c3c([nH]c2c1)[C@@H](CO)N(Cc1ccccn1)CC31CCN(C(C)=O)CC1,.,/,/,/,/,/,/,/,/
O=C(C[C@H]1C[C@@H]2c3cc(NC(=O)Nc4ccc(F)cc4)ccc3O[C@@H]2[C@@H](CO)O1)NC1CCCCC1,.,/,/,/,/,/,/,/,/
COc1cc(/C=C/c2nc3ccccc3s2)cc(OC)c1O,.,.,.,0.8,.,.,.,.,.
SMILES,ERp5 block,Rtt109 HAT inh,PvdQ acylase,Efflux pump mplx,PDI inh,Cmpd fluor yeast,CaMdr1 efflux inh,Cdr2 pump inh,Cdr1 pump inh
O=C(COC(=O)c1ccc(Cl)nc1)NNC(=O)c1ccc(Cl)cc1,.,.,.,.,.,/,/,/,/
CC(C)c1ccc(OCC(=O)NC2CCCC2)cc1,.,.,.,9.2,.,.,.,.,.
CSCCC(NC(=O)c1ccccc1Cl)C(=O)N1CCN(C(c2ccccc2)c2ccccc2)CC1 (stereo not given),.,.,.,0.5,.,.,.,.,.
O=C(COC(=O)c1cccc(Cl)c1)NCCN1C(=O)CSC1=O,.,.,.,.,.,.,.,.,.
CC(=O)N1CC2(C1)[C@H](c1ccc(-c3cccc(F)c3)cc1)[C@H](CO)N2CC1CCCC1,.,/,/,/,/,/,/,/,/
Cc1nn(-c2ccccc2)c2c1C(c1ccc(Cl)cc1)N(c1ccccc1)C(=O)N2 (stereo not given),.,.,.,.,.,/,/,/,/
CCNC(=O)c1cc2c(c(-c3cccc(-c4ccncc4)c3)n1)[C@H](CCO)N(S(=O)(=O)CC)C2,.,/,/,/,/,/,/,/,/
CCNC(=O)[C@H]1[C@H](CO)[C@H]2Cn3c(ccc(/C=C/c4ccccc4)c3=O)[C@@H]1N2C(C)=O,.,/,/,/,/,/,/,/,/
CCCNC(=O)N1CC(=O)N2[C@H](CO)[C@@H](c3ccc(C#Cc4cccc(F)c4)cc3)[C@H]2C1,.,/,/,/,/,/,/,/,/
O=C(NC1CCCC1)C(c1ccncc1)N(C(=O)c1ccco1)c1ccccc1 (stereo not given),.,.,.,0.6,.,.,.,.,.
C[C@H]1CCCCO[C@H](CN(C)C(=O)Nc2ccc(C(F)(F)F)cc2)[C@@H](C)CN([C@@H](C)CO)C(=O)c2cc(NC(=O)Nc3ccc4c(c3)OCO4)ccc2O1,.,/,/,/,/,/,/,/,/
O=C(COC(=O)c1ccc(Cl)nc1)NC(=O)c1ccccc1,.,.,.,0.6,.,.,.,.,.
COc1ccc2c(c1)C(=O)N1[C@H]3c4cc(Cl)ccc4OC[C@@H]3[C@H](c3ccccc3)[C@]1(C)C(=O)N2,/,.,.,.,.,.,.,.,.
Cc1noc(C)c1S(=O)(=O)Nc1cccc2c1O[C@H](CN(C)Cc1ccncc1)[C@H](C)CN([C@@H](C)CO)C2=O,.,/,/,/,/,/,/,/,/
CN(C)CC(=O)N1CC2(C1)[C@H](c1ccccc1)[C@H](CO)N2C(=O)C1CCC1,.,/,/,/,/,/,/,/,/
CCN(CC)c1ccc(C=N/C(C#N)=C(\N)C#N)cc1,/,.,.,0.7,.,.,.,348,.
CO[C@H]1CN(C)C(=O)c2cc(NC(=O)C3CCC3)ccc2OC[C@H](C)N(Cc2ccccn2)C[C@@H]1C,.,/,/,/,/,/,/,/,/
O=C1/C(=C/c2ccc(O)c(O)c2)Oc2cc(O)ccc21,.,.,.,2.4,/,.,.,.,.
NC(=O)c1c(NC(=O)Cn2nc(C(=O)O)c3ccccc3c2=O)sc2c1CCC2,.,.,.,.,.,/,/,/,/
COc1ccc2c3c([nH]c2c1)[C@H](CO)N(C(=O)c1ccc(F)cc1)CC31CN(C(=O)CC2CC2)C1,.,/,/,/,/,/,/,/,/
Cc1ccc(-n2nc3c(=O)n(CCCC(=O)NCCN4CCN(C)CC4)nc(C)c3c2C)cc1,.,.,.,5.4,.,.,.,.,.
Cn1c(N2CCN(C(c3ccccc3)c3ccccc3)CC2)nc2ccccc21,.,.,.,0.5,.,.,.,.,.
O=C(c1ccncc1)N1CC(=O)N2[C@@H](CO)[C@H](c3ccc(-c4ccccc4F)cc3)[C@@H]2C1,.,/,/,/,/,/,/,/,/
COc1ccc2c3c([nH]c2c1)[C@H](CO)N(C(=O)c1ccncc1)CC31CN(C(=O)C2CCC2)C1,.,/,/,/,/,/,/,/,/
